Records with an inconclusive call do not appear. A call without a number means that no potency is given here. A number with no mark means an inactive call. Active and inactive are the calls of the source. Calls follow the shape of the dose curve; as a rule, active = well fitted cell-killing curve with a large enough effect in the repeat runs; inconclusive = weak or mixed curves, or effect the other way; inactive = no such curve, though single readings can be large or run the other way.
Experiment: qHTS assay to identify small molecule antagonists of the progesterone receptor (PR) signaling pathway - cell viability counter screen (AID 1346798); also: nearly all actives have a fitted effect of over 50% in size
Details: PR-UAS-bla HEK293T viability, CellTiter-Glo luminescence, 16 h; series mostly up to 92.4 µM; activity change, negative = cytotoxicity: at the top concentration
Description: National Center for Advancing Translational Sciences [NCATS]
NIH Chemical Genomics Center [NCGC]
U.S. Environmental Protection Agency [EPA]
National Institutes of Environmental Health Sciences [NIEHS]
National Toxicology Program [NTP]
U.S. Food and Drug Administration [FDA]
Progesterone receptor (PR), a nuclear hormone receptor, plays an important role in development, metabolic homeostasis and reproduction. It is activated by the steroid hormone progesterone. Endocrine disrupting chemicals (EDCs) and their interactions with steroid hormone receptors like PR causes disruption of normal endocrine function. To identify the compounds that inhibit PR signaling, a PR-UAS-bla GripTite cell line i.e. PR-UAS-bla HEK293T (Invitrogen, Carlsbad, CA, USA) containing a beta-lactamase reporter gene under the control of an UAS response element was used to screen Tox21 10K compound library. The cytotoxicity of the Tox21 compound library against the PR-bla cell line was tested in parallel by measuring the cell viability using CellTiter-Glo assay in the same wells.
Tox21 Assay Protocol Summary:
PR-UAS-bla HEK293T cells were dispensed at 3,000 cells/4 uL of assay medium containing 2% charcoal stripped FBS per well into black wall/clear-bottom 1536-well plates using a Multidrop Combi (ThermoFisher Scientific, Waltham, MA) dispenser. After the assay plates were incubated at a 37C and 5% CO2 for 4 hr, 23 nL of compounds dissolved in DMSO, positive controls or DMSO only was transferred to the assay plate by a Pintool station (Kalypsys, San Diego, CA), followed by addition of 1 uL of R5020 in assay medium using a Flying Reagent Dispenser (FRD, Aurora Discovery, San Diego, CA). The plates were incubated at 37C and 5% CO2 for 16 hr. Then 1 uL of LiveBLAzer B/G FRET substrate was added using a Flying Reagent Dispenser, the plates were incubated at room temperature for 2 hours, and fluorescence intensity was measured by an Envision plate reader (PerkinElmer, Shelton, CT). For cell viability readout that measures cytotoxicity, 4 uL/well of CellTiter-Glo reagent was added into the assay plates using a FRD. After 30 min incubation at room temperature, the luminescence intensity in the plates was measured using a ViewLux (PerkinElmer) plate reader.
For CCCCOCCOCCSC#N, the “activity change, negative = cytotoxicity” value was -0.665%.
With O=C(O)CN(CC(=O)O)CC(=O)O the Potency was “inactive”.
In the case of CC(C)Cc1ccc(C(C)C(=O)O)cc1 (stereo not given), the Potency is reported as “inactive”.
With CCCCC/C(C=O)=C\c1ccccc1 the Potency was “inactive”.
With COc1ccc(O)cc1 the Potency was “inactive”.
With O=C1OC(c2ccc(O)cc2)(c2ccc(O)cc2)c2ccccc21 the Potency was “inactive”.
With Cc1c(N(C)C)c(=O)n(-c2ccccc2)n1C the Potency was “inactive”.
For Cc1cnc(NC(=O)C2=C(O)c3ccccc3S(=O)(=O)N2C)s1, the Potency was “inactive”.
In the case of CCn1cc(C(=O)O)c(=O)c2ccc(C)nc21, the Potency is reported as “inactive”.
In the case of N[C@@H](Cc1c[nH]c2ccc(O)cc12)C(=O)O, the Potency is reported as “inactive”.
With O=[N+]([O-])c1ccc(O)cc1 the “activity change, negative = cytotoxicity” value was -28%.
For C=CCOC(=O)CC(C)C, the Potency was “inactive”.
For CC(C)CC(C)CC(O)CC(C)C (stereo not given), the Potency was “inactive”.
With C[C@]12CC[C@@H]3c4ccc(O)cc4C[C@@H](CCCCCCCCCS(=O)CCCC(F)(F)C(F)(F)F)[C@H]3[C@@H]1CC[C@@H]2O (stereo not given in full) the Potency was “inactive”.
With Cn1cnc2c1c(=O)[nH]c(=O)n2C the Potency was “inactive”.
For OC[C@@H](O)[C@@H](O)[C@H](O)[C@H](O)CO, the Potency was “inactive”.
With C=C(C)C(N)=O the Potency was “inactive”.
In the case of N[C@@H](Cc1c[nH]c2ccccc12)C(=O)O, the Potency is reported as “inactive”.
In the case of CC(O)COc1ccccc1 (stereo not given), the Potency is reported as “inactive”.
In the case of Cc1c(N(C)CS(=O)(=O)O)c(=O)n(-c2ccccc2)n1C, the Potency is reported as “inactive”.
With O=c1c(-c2ccc(O)cc2)coc2cc(O)cc(O)c12 the “activity change, negative = cytotoxicity” value was 31% [at 42.5 µM].
In the case of CC(C)(C)NCC(O)c1ccc(O)c(CO)c1 (stereo not given), the Potency is reported as “inactive”.
In the case of Oc1cccc(O)c1, the Potency is reported as “inactive”.
With Cc1cccc(Nc2cc(Cl)nc(SCC(=O)O)n2)c1C the Potency was “inactive”.
For CN(C)Cc1cc(CN(C)C)c(O)c(CN(C)C)c1, the Potency was “inactive”.
With CC(=O)c1ccc(S(=O)(=O)NC(=O)NC2CCCCC2)cc1 the Potency was “inactive”.
With O=C(O)CCCCC1CCSS1 (stereo not given) the Potency was “inactive”.
In the case of CCCCCCCC(=O)OCC(O)CO (stereo not given), the Potency is reported as “inactive”.
In the case of CN/C(=C\[N+](=O)[O-])NCCSCc1ccc(CN(C)C)o1, the Potency is reported as “inactive”.
For C[C@]12C[C@H](O)[C@H]3[C@@H](CCC4=CC(=O)CC[C@@]43C)[C@@H]1CC[C@@H]2C(=O)CO, the “activity change, negative = cytotoxicity” value was 0.895%.
For NC(=O)NO, the “activity change, negative = cytotoxicity” value was -3.89% [at 42.5 µM].
For Cc1cccc(C)c1O, the Potency was “inactive”.
With CC(=O)CCC(C)C the Potency was “inactive”.
In the case of CCCCNC(=O)NS(=O)(=O)c1ccc(N)cc1, the Potency is reported as “inactive”.
In the case of COC(=O)c1ccc(O)cc1, the Potency is reported as “inactive”.
For CC(C)=CCC/C(C)=C/CO, the Potency was “inactive”.
With NC(=O)c1ccc([N+](=O)[O-])cc1Cl the Potency was “inactive”.
In the case of O=C1CCCCCN1, the Potency is reported as “inactive”.
With C#C[C@]1(O)CC[C@H]2[C@@H]3CCC4=CC(=O)CC[C@@H]4[C@H]3CC[C@@]21CC the “activity change, negative = cytotoxicity” value was 18.1%.
In the case of C/C=C/c1ccc(O)c(OC)c1, the Potency is reported as “inactive”.

Reference: PubChem BioAssay (Tox21)
